# The list is not random: actives were taken first. Their share in the collection is about 3.3%.
# LmPK inh: LmPK (Leishmania mexicana) enzyme inhibition | purified LmPK, Kinase-Glo ATP luminescence, 1 h | Potency, µM (series often up to 57.5 µM), for inactives: at the top dose activity change, negative = inhibition, actives largely listed as inhibitors | 290,000 compounds, 0.37% hits
#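 Purified LmPK (0.1 nM) with 0.5 mM PEP and 0.1 mM ADP in imidazole buffer pH 7.2 with MgCl2/KCl, 1 h at room temperature. ATP formed was read by luciferase luminescence and normalized to no-enzyme and uninhibited controls.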
# RE007 growth inh: less growth of the S. pombe RE007 Vpr strain | S. pombe RE007 Vpr strain, BacTiter-Glo ATP luminescence, 24 h | Potency, µM (doses to about 92.2 µM), without a hit: at the highest dose activity change, negative = less growth, actives largely listed as inhibitors | AID 651644 | 360,000 compounds, 0.21% hits; active means well fitted falling curve with a large enough effect; inconclusive means small, poorly fitted or top-dose-only effect; inactive means no such curve, though single readings can be large or run the other way; further: nearly all actives have a fitted effect of over 50% in size
#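 Fission yeast RE007 carrying one integrated HIV-1 vpr copy, seeded at OD 0.01 in PMG+AL medium with 23 nL pinned compound. Grown 24 h at 30 degrees; viability read by BacTiter-Glo luminescence after 5 min.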
# FBPA Giardia inh: blocks Giardia fructose-bisphosphate aldolase activity. A8B2U2. purified Giardia FBPA. Potency, µM (titrated, usually from 59.6 µM), for inactives: top-dose activity, negative = inhibition, actives largely listed as inhibitors. 290,000 compounds, 0.71% hits. AID 2451; further: nearly all actives have a fitted effect of over 55% in size
# Target sequence (A8B2U2 whole entry, looked up): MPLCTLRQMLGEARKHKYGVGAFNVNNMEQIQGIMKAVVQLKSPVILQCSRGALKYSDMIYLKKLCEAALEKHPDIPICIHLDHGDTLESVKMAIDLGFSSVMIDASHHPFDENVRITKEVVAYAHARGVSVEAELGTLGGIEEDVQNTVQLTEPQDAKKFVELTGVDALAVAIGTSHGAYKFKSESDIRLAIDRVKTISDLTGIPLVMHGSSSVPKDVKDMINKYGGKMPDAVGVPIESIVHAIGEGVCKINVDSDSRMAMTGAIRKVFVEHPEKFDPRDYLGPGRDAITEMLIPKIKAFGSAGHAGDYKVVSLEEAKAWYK
#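 Giardia FBPA (40 nM reagent) was preincubated 10 min at RT with compound (up to 57.5 uM final), then substrate plus GAPDH/TPI/NAD/arsenate coupling system with diaphorase/resazurin was added; resorufin fluorescence (525/598 nm) was read after 20 min.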
# Sm TGR inh: S. mansoni TGR enzyme inhibition; purified TGR, DTNB reduction, TNB absorbance 405 nm; Potency, µM (titrated, usually from 114 µM), for the others: at the highest dose activity change, negative = inhibition, usual class: inhibitors; 360,000 compounds, 3% hits; AID 485364; further: nearly all actives have a fitted effect of over 60% in size
#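 First, TGR (20 nM dispensed) and NADPH were mixed with compound. Second, a 15 min room-temperature incubation followed. Third, further NADPH and then DTNB were added to start the reaction. Finally, TNB absorbance was monitored kinetically.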
# TbPYK inhibitor: T. brucei pyruvate kinase inhibition; Q57TT1; Potency, µM (highest dose often 76.8 µM), inactives show at the top dose activity, negative = inhibition, most hits filed as inhibitors; AID 624173; TbPYK enzyme, Kinase-Glo Plus ATP luminescence, 45 min; 410,000 compounds, 0.12% hits; further: nearly all actives have a fitted effect of over 50% in size
#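 Enzyme and substrate buffer are dispensed first and compound is pin-transferred. ADP at 130 uM final then starts the reaction, which runs 45 min at room temperature. Detection reagent is added for 10 min before luminescence is imaged.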
# * marks the source's active call; other numbers are inactive results; ? = inconclusive; . = no result shown; [ ] = dose if it differs, or a comment. Unless noted, the call rests on the fitted dose curve; in most records, active means well fitted curve in the direction sought with a large enough effect; inconclusive means small, poorly fitted or top-dose-only effect, or another doubt; inactive means no such curve, though single readings can be large; an effect the other way counts as inactive or inconclusive. On the % scale 0 is the no-effect control and ±100 the full control effect; potency means the concentration at half of the fitted maximal effect.
SMILES,LmPK inh,RE007 growth inh,FBPA Giardia inh,Sm TGR inh,TbPYK inhibitor
COc1ccc(-c2cc(C(=O)Nc3c(C)nn(Cc4ccccc4Cl)c3C)no2)cc1,10%,-2%,4%,-23%,0%
COCC(=O)N(CCc1ccc(OC)cc1)Cc1nc2ccccc2c(=O)[nH]1,4%,3%,-1%,-16%,4%
Clc1cccc(C2Nc3cccc4cccc(c34)N2)c1Cl,12%,-29%,-11%,-12%,-11%
CCN(CC)CCCN1C=C2C(=O)C(C)(OC(=O)C3CCCC3)C(=O)C=C2C=C1c1ccsc1 (stereo unspecified),-7%[11.5 µM],0%,?,50µM*,1%
O=C(Nc1cccc(S(=O)(=O)NC2=NCCCCC2)c1)c1cc(-c2ccco2)nc2ccccc12,6%,-15%,-25%,11µM*,-15%
COC(=O)c1cc(S(=O)(=O)Nc2cccc(OC)c2)cn1C,-4%,8%,5%,-23%,-18%
NC(N)=O,.,7%,0%,.,-1%
BrCC1C[n+]2c(SCc3ccccc3)nc3sc4c(c3c2O1)CCCC4 (stereo unspecified),-2%,0%,-19%,32µM*,-7%
CCOC(=O)C1C(=O)CC(C)(O)C(C(=O)OCC)C1c1ccc(SC)cc1 (stereo unspecified),3%,-8%,1%,8%,-3%
CC(=O)c1ccc(NC(=S)NCc2cccnc2)cc1,1%,7%,5%,40µM*,-3%
CCOC(=O)C1=C(CC)OC(N)=C(C#N)C1c1ccc(NC(C)=O)cc1 (stereo unspecified),-1%,6%,-28%,11µM*,-11%
O=c1c(C(c2ccc(F)cc2)c2c(O)nc3n(c2=O)CCS3)c(O)nc2n1CCS2,7%,-10%,5%,0.79µM*,-10%
COC(=O)c1ccc(CSc2nc(C)nc3sc(C)c(C)c23)o1,1%,6%,0%,100µM*,2%
O=C(Nc1c(C(=O)Nc2cccc(F)c2)oc2ccccc12)c1cc2ccccc2o1,.,.,.,7%,8%
CC(C)(C)C(=O)Nc1nc2c(s1)CN(Cc1ccccc1)CC2,2%,-4%,-22%,25µM*,2%
CCn1c(O)c(/C=N/N=C2CCCC2)c2ccc(C3=NNC(=O)CC3)cc21,7%,11%,1%,-34%,-3%
O=C1/C(=C/c2ccco2)CCC1C1CCCC1 (stereo unspecified),-8%,3%,1%,50µM*,-3%
CCCCCCN(C(=O)CCl)c1ccccc1,7%,9%,5%,2.5µM*,5%
CCN(CC(=O)Nc1ccc(NC(C)=O)cc1)C(=O)/C=C/c1ccc(C)o1,.,2%,.,45µM*,3%
COc1ccc(OCc2nc3ccccc3[nH]2)cc1,18µM*,-3%,-2%,-19%,-9%
O=C(Nc1ccccc1)c1cccc(Cn2cc(C(F)(F)F)ccc2=O)c1,-5%,10%,-1%,11%,3%
Cc1cc(-c2csc(NC(=O)c3ccc(=O)[nH]c3)n2)c(C)n1Cc1ccco1,0%,-15%,?,45µM*,-22%
COc1ccc(Cn2c(C(=O)O)c(CNCCc3ccco3)c3ccc(C)cc32)cc1,.,.,.,-5%,3%
CCOC(=O)c1cc2sc(C)cc2n1CC(=O)N(CC)CC,0%,15%,15%,2%,3%
O=C(C1=C[C@@H]2[C@H]3C(=O)N(c4ccccc4)C(=O)[C@H]3[C@@H](C(=O)c3ccc(Cl)cc3)N2C=C1)c1ccccc1,0%,.,?,14µM*,.
CCC(C)[C@H](NC(=O)NCCCN1CCOCC1)C(=O)OC (stereo partly specified),-4%,9%,-15%,-1%,7%
C=CC(O)(C#CCN(CC)CC)c1ccccc1 (stereo unspecified),3%,-2%,3%,45µM*,1%
O=C(Nc1ccc2oc(-c3cccnc3)nc2c1)c1ccco1,-1%,0%,.,50µM*,-3%
COc1ccc(CSc2nc3ccccc3[nH]2)cc1,16µM*,32µM*,-5%,19%,-10%

# Screens as filed in PubChem BioAssay.
